Molecules are shown by their SMILES. Where “and” joins values, the source holds several entries; their conditions need not be identical. Identical values can stand only once. Records with an inconclusive call do not appear. A structure can be active in one record and inactive in another. Calls of active or inactive are those of the source. Unless noted, calls come from the whole dose curve; as a rule, active = well fitted curve in the direction sought with a large enough effect in the repeat runs; inconclusive = weak or mixed curves; inactive = no such curve, though single readings can be large; an effect the other way counts as inactive or inconclusive.

Data on 31 molecules can be found in PubChem BioAssay (Tox21).

The nature of experiment [1]: qHTS assay to identify aromatase inhibitors - cell viability counter screen (AID 743084).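 Note: cells stimulated with testosterone during compound exposure; nearly all actives have a fitted effect of over 55% in size.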 Note: potency is the fitted concentration of half-maximal effect. In general terms: In qHTS, concentration-response curves come from the screen itself.
The target of experiment [2] is Aryl hydrocarbon receptor (Homo sapiens) (UniProt P35869). Kind of experiment: qHTS assay to identify small molecule that activate the aryl hydrocarbon receptor (AhR) signaling pathway (AID 743085).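 For activation: HG2L7.5c1 human HepG2 liver cells with stably integrated DRE-driven firefly reporter; series mostly up to about 70 µM.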 Note: nearly all actives have a fitted effect of over 15% in size. Note: potency is the fitted concentration of half-maximal effect. The method, boiled down:
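Stably transfected human liver carcinoma cells (HG2L7.5c1; 20 DRE-firefly luciferase) were incubated 5 h, dosed, and kept 24 h at 37C. Agonism was scored from increased luciferase luminescence.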

Experiment [3] has as its target Peroxisome proliferator-activated receptor gamma (Homo sapiens) (UniProt P37231). Kind of experiment: qHTS assay to identify small molecule antagonists of the peroxisome proliferator-activated receptor gamma (PPARg) signaling pathway (AID 743191; calls by dose curve; note: nearly all actives have a fitted effect of over 30% in size; note: potency is the fitted concentration of half-maximal effect). In outline:
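Beta-lactamase reporter under UAS control in HEK293H PPARg-bla cells; compound treatment 17 h at 37C. Read-out: fluorescence intensity after 1 h room-temperature incubation with LiveBLAzer B/G FRET substrate.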

A short description of experiment [4]: qHTS assay to identify small molecule antagonists of the peroxisome proliferator-activated receptor gamma (PPARg) signaling pathway - cell viability counter screen (AID 743194). Note: nearly all actives have a fitted effect of over 55% in size. Note: potency is the fitted concentration of half-maximal effect. The settings on record: Potency: co-treated with 50 nM rosiglitazone unless noted. The method, boiled down: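 Viability was measured as CellTiter-Glo luminescence in GeneBLAzer PPARg UAS-bla HEK293H cells. These cells had been exposed 17 h at 37 C to compounds together with rosiglitazone at 50 nM final, with the beta-lactamase readout taken in the same wells.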

A short description of experiment [5]: qHTS assay to identify small molecule that activate the aryl hydrocarbon receptor (AhR) signaling pathway - cell viability counter screen (AID 743086). Note: nearly all actives have a fitted effect of over 45% in size. Note: potency is the fitted concentration of half-maximal effect. The method, boiled down: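 Cytotoxicity counter screen: CellTiter-Fluor signal (30 min, 37 C) in 4000 HepG2 cells/well carrying the DRE-luciferase reporter, following 24 h compound exposure at 37 C.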
Experiment [6] concerns the target Peroxisome proliferator-activated receptor gamma (Homo sapiens) (UniProt P37231). In words: qHTS assay to identify small molecule agonists of the peroxisome proliferator-activated receptor gamma (PPARg) signaling pathway (AID 743094; active = well fitted activation curve with a large enough effect in the signal ratio in the repeat runs, not every such curve was filed as active; the % refers to the signal ratio). The method, boiled down:
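Cells from the PPARg UAS-bla HEK293H line are plated and incubated 5 h at 37C. Compounds in DMSO are pinned in and left 17 h at 37C. LiveBLAzer B/G substrate is then added for 1 h at room temperature before fluorescence is measured.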

Experiment [7] is described as follows: qHTS assay for small molecule agonists of the antioxidant response element (ARE) signaling pathway - cell viability counter screen (AID 743203; calls by dose curve; note: nearly all actives have a fitted effect of over 55% in size; note: potency is the fitted concentration of half-maximal effect). In outline: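 Cytotoxicity was tested in parallel with the ARE reporter screen. ARE-bla HepG2 cells were exposed to compounds for 16 hrs, and viability was taken from CellTiter-Glo luminescence.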
Experiment [8] can be described thus: qHTS assay for small molecule activators of the heat shock response signaling pathway - cell viability counter screen (AID 743209). Note: nearly all actives have a fitted effect of over 50% in size. Note: potency is the fitted concentration of half-maximal effect. The method, boiled down: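 Cytotoxicity counter screen run in parallel with the HSE beta-lactamase reporter, using the same wells. HeLa HSE-bla cells received compound for 5 h at 37 C; ATP-based CellTiter-Glo luminescence was measured after 30 min at room temperature.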

Experiment [9] in a line: qHTS assay for small molecule activators of the heat shock response signaling pathway (AID 743210; active = well fitted activation curve with a large enough effect in the signal ratio in the repeat runs, with a control signal flat, not every such curve was filed as active; the % refers to the signal ratio;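 note: HeLa cells with beta-lactamase reporter driven by heat shock elements; series mostly up to about 63 µM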). The method, boiled down:
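Fluorescence from a cleaved B/G FRET substrate (2.5 h, room temp) reports HSE-driven beta-lactamase in HeLa cells treated 5 h at 37 C with DMSO-dissolved compounds.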

Experiment [10] in a line: qHTS assay for small molecule agonists of the antioxidant response element (ARE) signaling pathway (AID 743202; active = well fitted activation curve with a large enough effect in the signal ratio in the repeat runs, not every such curve was filed as active; the % refers to the signal ratio; note: potency is the fitted concentration of half-maximal effect). The method, boiled down:
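Beta-lactamase reporter activity, read as fluorescence intensity, reflects ARE/Nrf2 pathway induction in HepG2 cells after 16 h compound exposure at 37 C; substrate loading was 2 h at room temperature.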

Aryl hydrocarbon receptor (Homo sapiens), sequence (P35869 whole entry, looked up): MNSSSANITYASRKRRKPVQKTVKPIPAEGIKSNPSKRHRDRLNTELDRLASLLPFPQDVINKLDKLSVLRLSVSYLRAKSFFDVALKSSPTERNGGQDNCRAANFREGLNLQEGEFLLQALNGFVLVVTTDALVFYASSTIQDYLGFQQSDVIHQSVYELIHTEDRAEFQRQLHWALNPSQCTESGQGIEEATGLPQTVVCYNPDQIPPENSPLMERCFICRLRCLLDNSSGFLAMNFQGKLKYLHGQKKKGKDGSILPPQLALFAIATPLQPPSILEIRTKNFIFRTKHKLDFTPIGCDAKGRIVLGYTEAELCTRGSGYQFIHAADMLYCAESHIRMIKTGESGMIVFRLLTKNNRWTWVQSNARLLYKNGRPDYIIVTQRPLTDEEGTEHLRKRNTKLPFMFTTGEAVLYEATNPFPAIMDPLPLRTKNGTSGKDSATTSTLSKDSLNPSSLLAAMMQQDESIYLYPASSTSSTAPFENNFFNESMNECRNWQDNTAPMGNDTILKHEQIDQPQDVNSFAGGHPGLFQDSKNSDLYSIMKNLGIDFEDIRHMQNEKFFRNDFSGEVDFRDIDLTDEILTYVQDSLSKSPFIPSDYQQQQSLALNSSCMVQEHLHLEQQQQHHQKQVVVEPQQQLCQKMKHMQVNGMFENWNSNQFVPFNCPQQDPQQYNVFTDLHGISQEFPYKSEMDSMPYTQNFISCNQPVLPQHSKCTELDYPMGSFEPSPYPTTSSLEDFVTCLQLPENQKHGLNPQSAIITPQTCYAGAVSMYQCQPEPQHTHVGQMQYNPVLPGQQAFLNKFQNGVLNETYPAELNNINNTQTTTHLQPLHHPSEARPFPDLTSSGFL
Peroxisome proliferator-activated receptor gamma (Homo sapiens), sequence (P37231 whole entry, looked up): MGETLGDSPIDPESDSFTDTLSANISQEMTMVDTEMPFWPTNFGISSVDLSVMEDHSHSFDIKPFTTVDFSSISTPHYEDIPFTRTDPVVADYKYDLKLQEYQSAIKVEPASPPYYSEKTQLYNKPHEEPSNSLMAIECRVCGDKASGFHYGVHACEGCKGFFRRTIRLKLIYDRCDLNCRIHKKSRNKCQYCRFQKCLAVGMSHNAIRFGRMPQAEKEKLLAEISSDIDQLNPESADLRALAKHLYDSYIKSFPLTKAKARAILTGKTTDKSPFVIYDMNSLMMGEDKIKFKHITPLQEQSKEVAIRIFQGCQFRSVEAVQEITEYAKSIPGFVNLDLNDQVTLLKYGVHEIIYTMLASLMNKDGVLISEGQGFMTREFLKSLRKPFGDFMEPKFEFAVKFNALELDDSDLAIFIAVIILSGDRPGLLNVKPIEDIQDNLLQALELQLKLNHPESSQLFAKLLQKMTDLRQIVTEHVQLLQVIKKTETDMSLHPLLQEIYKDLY

For `S=C=Nc1cccc2ccccc12`, the results for the Potency in experiment [1] and in experiment [2] were 30.3 µM (active) and 13.5 µM (active), respectively. Moreover, the Potency result in experiment [3] and in experiment [4] was “inactive” in each case.
For the molecule `Cc1ccc(OP(=O)(Oc2ccccc2)Oc2ccccc2)cc1`, the Potency entry in experiment [1], in experiment [5], in [6], in experiment [4], in [7] and in experiment [8] was “inactive” each time. In addition, the Potency result in experiment [9] is “inactive”.
With `COc1ccc(N)cc1N`, the Potency was 12.6 µM (active) in [1]; 63.1 µM (active) and inactive in experiment [5]; 19.9 µM (active) and 29.4 µM (active) in experiment [7]; 8.01 µM (active) in [8].
Turning to `CCOCn1c(-c2ccc(Cl)cc2)c(C#N)c(Br)c1C(F)(F)F`, the Potency result in experiment [2] was “inactive”.
On to `CC1(C)[C@H](C(=O)O[C@H](C#N)c2cccc(Oc3ccccc3)c2)[C@@H]1/C=C(\Cl)C(F)(F)F`, for which the Potency entry in experiment [1], in [5], in experiment [3], in experiment [10] and in [8] was “inactive” each time.
Consider `[Hg+2].[I-].[I-]`, for which the Potency in experiment [1] is 6.86 µM (active); in experiment [4], 8.71 µM (active); in [7] it was 9.69 µM (active); in [8] it was 27.5 µM (active).
For the molecule `ClCc1ccc(Cl)cc1Cl`, the Potency entry in experiment [1], in [5], in experiment [8] and in experiment [9] was “inactive” in each case.
As for `C=CCC1=C(C)C(OC(=O)C2C(C=C(C)C)C2(C)C)CC1=O` (stereo unspecified), the Potency is 25.8 µM (active) in [1], 58.3 µM (active) in [4], 51.5 µM (active) in experiment [7] and 46.3 µM (active) in experiment [8].
As to `CC(=O)[O-].CC(=O)[O-].O.O.[Cd+2]`, the values for the Potency in [1], in experiment [5] and in experiment [4] were 42.7 µM (active), 2.69 µM (active) and 0.682 µM (active), respectively.
Take `CCCOCC(=Nc1ccc(Cl)cc1C(F)(F)F)n1ccnc1`: the Potency in experiment [1] was 12.2 µM (active); in [5], 54.4 µM (active); in [4], 11 µM (active); in experiment [7] it was 13.7 µM (active); in experiment [8], 12.3 µM (active).
As to `O=[N+]([O-])c1cc([N+](=O)[O-])c2ccccc2c1`, the Potency in [2] was 16.3 µM (active). For the same molecule, in [5], the Potency result is “inactive”.
Consider `OC(c1ccc(Cl)cc1)(c1ccc(Cl)cc1)C(Cl)(Cl)Cl`, for which the Potency in experiment [1] is 61.1 µM (active); in experiment [4] it was 15.5 µM (active); in experiment [7] it was 43.3 µM (active). In addition, the Potency result in [5] was “inactive”.
In the case of `[Cd+2].[Cl-].[Cl-]`, the Potency in experiment [1] is 24.5 µM (active); in experiment [5], 2.19 µM (active) and 3.06 µM (active); in experiment [4], 1.55 µM (active); in experiment [7], 692 nM (active) and 545 nM (active).
As for `CC(C)(O)c1cnn2c(-c3ccc(F)c(-c4c(F)cccc4C#N)c3)cnc2n1`, the Potency result in experiment [1], in experiment [5], in [4], in experiment [7] and in [8] was “inactive” in each case.
For `[CH3][Hg][Cl]`, the Potency in [1] is 24.3 µM (active); in [4] it was 12.3 µM (active); in [8], 54.8 µM (active). Further, in experiment [5], the Potency entry is “inactive”.
As for `CC(C)[C@H](C(=O)O[C@H](C#N)c1cccc(Oc2ccccc2)c1)c1ccc(Cl)cc1`, the Potency result in [1], in experiment [5], in experiment [4], in experiment [10], in experiment [7] and in experiment [8] was “inactive” each time.
For the molecule `Oc1ccc(C(=C(Cl)Cl)c2ccc(O)cc2)cc1`, the Potency in experiment [1] is 48.5 µM (active); in experiment [3], 17.3 µM (active); in experiment [10], 24.3 µM (active). For the same molecule, the Potency entry in experiment [5] and in experiment [8] was “inactive” in each case.
Turning to `O=c1[nH]c2ccccc2n1CCCN1CCC(n2c(=O)[nH]c3cc(Cl)ccc32)CC1`, the Potency result in [1], in experiment [4], in experiment [10], in experiment [7], in experiment [8] and in experiment [9] was “inactive” each time.
With `Cc1cc(C)c(C2=C(OC(=O)CC(C)(C)C)C3(CCCC3)OC2=O)c(C)c1`, the Potency entry in [1], in experiment [5], in experiment [7], in experiment [8] and in [9] was “inactive” throughout.
With `CC1(C)C(/C=C(\Cl)C(F)(F)F)C1C(=O)OC(C#N)c1cccc(Oc2ccccc2)c1` (stereo unspecified), the Potency entry in [1], in [5], in [10] and in [8] was “inactive” throughout.
As for `CCOCCOC(C)=O`, the Potency result in experiment [1], in experiment [5], in [4] and in experiment [9] was “inactive” each time.
With `CCOP(=O)(NC(C)C)Oc1ccc(SC)c(C)c1` (stereo unspecified), the Potency entry in experiment [1] and in [6] was “inactive” in each case.
For the molecule `COP(=S)(OC)Oc1cc(Cl)c(Br)cc1Cl`, the Potency result in [1], in experiment [6], in experiment [8] and in experiment [9] was “inactive” in each case. The Potency was 43.6 µM (active) in experiment [3] and 34.7 µM (active) in experiment [4].
On to `C[C@]12Cc3nonc3C[C@@H]1CC[C@@H]1[C@@H]2CC[C@@]2(C)[C@H]1CC[C@]2(C)O`, for which the Potency entry in [1], in experiment [5], in experiment [4], in [7], in experiment [8] and in experiment [9] was “inactive” in each case. The Potency in experiment [10] was 8.41 µM (active).
As for `CC(C)N1C(=O)N(c2ccccc2)CSC1=NC(C)(C)C`, the Potency entry in [2] and in experiment [5] was “inactive” throughout.
For `CC(C)CC(C)Nc1ccc(Nc2ccccc2)cc1` (stereo unspecified), the Potency in experiment [1] is 47.7 µM (active); in experiment [5], 67.4 µM (active); in experiment [4] it was 42.9 µM (active); in [8] it was 54 µM (active).
With `CN(C)C1CSSSC1`, the Potency entry in experiment [1], in experiment [6], in [7], in experiment [8] and in [9] was “inactive” in each case. In addition, the Potency in [10] is 34.3 µM (active).
On to `O=C(CCl)Nc1ccccc1`, for which the Potency was 27.3 µM (active) in experiment [1], 61.1 µM (active) in experiment [5], 4.33 µM (active) in experiment [10] and 43.6 µM (active) in experiment [8].
Turning to `CN(C)C(=S)S`, the Potency is 14 µM (active) and 764 nM (active) and 4.86 µM (active) in [1]; “inactive and 21.7 µM (active)” in experiment [5]; 5 µM (active) and inactive and 2.19 µM (active) in experiment [8]. In addition, the Potency result in experiment [4] is “inactive”.
For `CC(=O)OC1(c2ccccc2)CCN(CCc2ccccc2)CC1`, the Potency entry in [1], in experiment [6], in [4], in experiment [7], in [8] and in experiment [9] was “inactive” in each case.
Consider `C[C@H]1O[C@@H](O[C@H]2[C@@H](O)C[C@H](O[C@H]3[C@@H](O)C[C@H](O[C@H]4CC[C@@]5(C)[C@H](CC[C@@H]6[C@@H]5CC[C@]5(C)[C@@H](C7=CC(=O)OC7)CC[C@]65O)C4)O[C@@H]3C)O[C@@H]2C)C[C@H](O)[C@@H]1O`, for which the Potency entry in [1] and in experiment [5] was “inactive” each time. Besides, the Potency was 7.8 nM (active) and 33.5 nM (active) in experiment [4]; 10.9 nM (active) and 6 nM (active) in experiment [7]; 87.7 nM (active) and 376 nM (active) in experiment [8].
